From the supplement of paper PMC11732987, “Enantioselective OTUD7B fragment discovery through chemoproteomics screening and high-throughput optimisation” (Communications Chemistry, 2025)

What was measured:
Assay in all cases: log2 ratio of Biotin-Ahx-Ub-VS probe labelling (fragment/DMSO); higher = less target engagement (more negative = stronger competition), active = hit call of the paper (q ≤ 0.05, log2 ratio ≤ -1)
Conditions in all cases: compound concentration: 200 uM; treatment time: 3 h
[1] = target: T1, USP42 (UniProt Q9H9J4)
T1 sequence (whole entry): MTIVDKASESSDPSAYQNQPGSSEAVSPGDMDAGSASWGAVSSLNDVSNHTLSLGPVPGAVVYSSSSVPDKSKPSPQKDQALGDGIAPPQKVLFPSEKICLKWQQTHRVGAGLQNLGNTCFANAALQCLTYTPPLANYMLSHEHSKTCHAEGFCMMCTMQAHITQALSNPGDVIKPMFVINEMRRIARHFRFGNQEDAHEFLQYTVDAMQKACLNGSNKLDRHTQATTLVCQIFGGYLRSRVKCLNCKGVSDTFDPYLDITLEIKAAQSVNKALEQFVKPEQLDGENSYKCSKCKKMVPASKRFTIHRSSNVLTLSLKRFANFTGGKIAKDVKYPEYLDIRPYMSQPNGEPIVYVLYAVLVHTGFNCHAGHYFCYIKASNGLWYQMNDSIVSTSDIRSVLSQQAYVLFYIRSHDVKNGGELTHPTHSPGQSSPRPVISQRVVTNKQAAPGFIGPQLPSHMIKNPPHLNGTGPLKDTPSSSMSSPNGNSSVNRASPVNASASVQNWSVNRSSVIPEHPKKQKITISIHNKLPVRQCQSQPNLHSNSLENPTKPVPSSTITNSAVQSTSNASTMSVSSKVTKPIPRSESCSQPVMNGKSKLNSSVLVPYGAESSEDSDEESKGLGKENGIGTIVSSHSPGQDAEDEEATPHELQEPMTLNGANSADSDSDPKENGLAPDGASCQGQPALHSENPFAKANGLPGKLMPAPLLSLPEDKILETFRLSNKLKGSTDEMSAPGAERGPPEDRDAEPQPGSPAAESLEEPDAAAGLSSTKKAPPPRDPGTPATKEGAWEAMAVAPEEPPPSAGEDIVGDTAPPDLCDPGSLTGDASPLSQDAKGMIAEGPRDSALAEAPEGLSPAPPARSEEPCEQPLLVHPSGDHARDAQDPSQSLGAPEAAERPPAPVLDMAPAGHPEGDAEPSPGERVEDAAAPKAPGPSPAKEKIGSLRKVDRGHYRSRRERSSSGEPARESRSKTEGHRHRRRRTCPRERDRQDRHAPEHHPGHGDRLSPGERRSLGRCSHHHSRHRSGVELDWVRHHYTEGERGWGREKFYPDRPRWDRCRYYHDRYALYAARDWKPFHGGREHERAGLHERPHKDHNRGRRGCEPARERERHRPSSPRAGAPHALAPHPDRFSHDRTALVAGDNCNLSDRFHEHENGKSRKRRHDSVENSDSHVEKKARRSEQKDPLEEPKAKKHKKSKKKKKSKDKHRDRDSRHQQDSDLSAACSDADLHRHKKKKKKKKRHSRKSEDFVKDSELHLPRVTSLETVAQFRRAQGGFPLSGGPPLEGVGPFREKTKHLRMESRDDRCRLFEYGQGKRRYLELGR
Procedure, shortened: (§1)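 In triplicate, 495 µg of HEK293T lysate per sample was incubated with fragment at 200 µM or vehicle for 3 h. Biotin-Ahx-Ub-VS was then added to 0.5 µM final for 1 h, and labelled DUBs were captured with NeutrAvidin, digested with LysC and trypsin, and measured by diaPASEF LC-MS/MS. Data are average log2 fragment/vehicle ratios by unpaired t-test from global-median-normalised Spectronaut label-free quantities, restricted to proteins with ≥2 unique peptides.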

[2] = target: USP46 (UniProt P62068)
Sequence of USP46 (P62068 whole entry): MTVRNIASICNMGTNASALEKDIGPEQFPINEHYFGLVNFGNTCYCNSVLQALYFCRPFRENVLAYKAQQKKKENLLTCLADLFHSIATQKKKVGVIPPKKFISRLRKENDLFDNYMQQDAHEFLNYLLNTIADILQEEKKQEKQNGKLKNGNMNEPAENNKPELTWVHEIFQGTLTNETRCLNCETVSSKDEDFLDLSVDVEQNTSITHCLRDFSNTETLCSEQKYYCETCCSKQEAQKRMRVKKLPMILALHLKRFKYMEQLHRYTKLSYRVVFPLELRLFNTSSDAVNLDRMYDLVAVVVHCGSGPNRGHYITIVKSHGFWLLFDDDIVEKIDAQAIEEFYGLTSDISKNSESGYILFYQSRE
Procedure, shortened: as §1

[3] = target: T2, USP47 (UniProt Q96K76)
T2 sequence (whole entry): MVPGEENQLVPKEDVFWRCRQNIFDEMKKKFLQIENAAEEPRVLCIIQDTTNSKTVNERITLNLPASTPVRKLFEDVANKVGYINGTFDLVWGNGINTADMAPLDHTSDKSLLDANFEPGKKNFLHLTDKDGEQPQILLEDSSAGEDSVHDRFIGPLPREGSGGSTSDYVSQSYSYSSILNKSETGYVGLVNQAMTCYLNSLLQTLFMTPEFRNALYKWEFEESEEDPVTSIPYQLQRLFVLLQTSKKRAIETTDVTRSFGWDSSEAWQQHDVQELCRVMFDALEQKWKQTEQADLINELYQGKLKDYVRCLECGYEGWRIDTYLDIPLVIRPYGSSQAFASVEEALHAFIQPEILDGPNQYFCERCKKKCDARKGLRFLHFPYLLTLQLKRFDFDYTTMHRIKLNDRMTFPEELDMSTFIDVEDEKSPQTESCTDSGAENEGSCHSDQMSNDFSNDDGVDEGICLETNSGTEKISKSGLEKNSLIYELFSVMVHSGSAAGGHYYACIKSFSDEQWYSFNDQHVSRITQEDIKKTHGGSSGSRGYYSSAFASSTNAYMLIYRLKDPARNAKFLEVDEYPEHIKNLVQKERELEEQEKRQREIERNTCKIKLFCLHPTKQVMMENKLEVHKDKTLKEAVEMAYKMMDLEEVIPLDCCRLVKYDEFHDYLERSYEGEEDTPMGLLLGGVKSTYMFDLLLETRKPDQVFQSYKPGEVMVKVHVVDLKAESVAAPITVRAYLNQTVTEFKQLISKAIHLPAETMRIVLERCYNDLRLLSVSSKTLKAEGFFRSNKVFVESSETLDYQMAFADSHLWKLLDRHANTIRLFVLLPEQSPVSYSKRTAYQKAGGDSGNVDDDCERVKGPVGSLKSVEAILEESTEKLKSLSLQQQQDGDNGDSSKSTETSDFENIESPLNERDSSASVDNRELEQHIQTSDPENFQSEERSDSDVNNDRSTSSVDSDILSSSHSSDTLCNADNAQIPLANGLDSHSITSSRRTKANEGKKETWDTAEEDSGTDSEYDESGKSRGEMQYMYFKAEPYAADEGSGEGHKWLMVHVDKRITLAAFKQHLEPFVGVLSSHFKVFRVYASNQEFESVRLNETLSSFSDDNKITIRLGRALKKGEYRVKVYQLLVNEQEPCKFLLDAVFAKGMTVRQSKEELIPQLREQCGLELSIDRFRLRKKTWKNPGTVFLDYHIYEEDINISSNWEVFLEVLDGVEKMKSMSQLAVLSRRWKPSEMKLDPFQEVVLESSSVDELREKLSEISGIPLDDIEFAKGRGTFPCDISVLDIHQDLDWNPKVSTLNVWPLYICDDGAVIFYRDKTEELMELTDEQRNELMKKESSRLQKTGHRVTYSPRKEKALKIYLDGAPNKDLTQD
Procedure, shortened: as §1

[4] = target: T3, USP48 (UniProt Q86UV5)
T3 sequence (whole entry): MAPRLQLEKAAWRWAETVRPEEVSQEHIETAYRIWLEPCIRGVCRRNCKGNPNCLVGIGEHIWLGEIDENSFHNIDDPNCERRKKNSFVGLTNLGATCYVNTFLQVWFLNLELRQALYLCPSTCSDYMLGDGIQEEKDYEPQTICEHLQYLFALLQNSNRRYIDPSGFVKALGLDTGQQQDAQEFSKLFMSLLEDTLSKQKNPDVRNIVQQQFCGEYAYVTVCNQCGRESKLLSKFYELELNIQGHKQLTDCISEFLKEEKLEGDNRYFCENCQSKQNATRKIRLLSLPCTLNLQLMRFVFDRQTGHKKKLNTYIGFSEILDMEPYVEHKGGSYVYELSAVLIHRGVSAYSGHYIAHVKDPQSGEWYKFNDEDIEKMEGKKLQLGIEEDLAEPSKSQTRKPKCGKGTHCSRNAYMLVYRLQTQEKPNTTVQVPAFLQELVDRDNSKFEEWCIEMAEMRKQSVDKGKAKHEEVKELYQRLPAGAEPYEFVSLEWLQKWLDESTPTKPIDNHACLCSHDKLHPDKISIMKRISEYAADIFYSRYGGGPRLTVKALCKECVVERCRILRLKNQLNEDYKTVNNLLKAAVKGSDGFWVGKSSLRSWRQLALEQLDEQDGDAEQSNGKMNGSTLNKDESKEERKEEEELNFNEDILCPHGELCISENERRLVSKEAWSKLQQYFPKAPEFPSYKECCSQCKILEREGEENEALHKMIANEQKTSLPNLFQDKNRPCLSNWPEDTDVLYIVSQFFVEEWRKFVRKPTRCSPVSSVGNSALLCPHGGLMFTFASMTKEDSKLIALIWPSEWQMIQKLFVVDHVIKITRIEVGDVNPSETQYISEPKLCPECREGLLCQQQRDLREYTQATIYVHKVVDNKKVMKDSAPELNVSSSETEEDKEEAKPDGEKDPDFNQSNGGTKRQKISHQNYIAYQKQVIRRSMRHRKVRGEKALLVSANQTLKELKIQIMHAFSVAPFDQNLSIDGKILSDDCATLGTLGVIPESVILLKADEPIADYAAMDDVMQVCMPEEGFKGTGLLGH
Procedure, shortened: as §1

[5] = target: T4, USP5 (UniProt P45974)
T4 sequence (whole entry): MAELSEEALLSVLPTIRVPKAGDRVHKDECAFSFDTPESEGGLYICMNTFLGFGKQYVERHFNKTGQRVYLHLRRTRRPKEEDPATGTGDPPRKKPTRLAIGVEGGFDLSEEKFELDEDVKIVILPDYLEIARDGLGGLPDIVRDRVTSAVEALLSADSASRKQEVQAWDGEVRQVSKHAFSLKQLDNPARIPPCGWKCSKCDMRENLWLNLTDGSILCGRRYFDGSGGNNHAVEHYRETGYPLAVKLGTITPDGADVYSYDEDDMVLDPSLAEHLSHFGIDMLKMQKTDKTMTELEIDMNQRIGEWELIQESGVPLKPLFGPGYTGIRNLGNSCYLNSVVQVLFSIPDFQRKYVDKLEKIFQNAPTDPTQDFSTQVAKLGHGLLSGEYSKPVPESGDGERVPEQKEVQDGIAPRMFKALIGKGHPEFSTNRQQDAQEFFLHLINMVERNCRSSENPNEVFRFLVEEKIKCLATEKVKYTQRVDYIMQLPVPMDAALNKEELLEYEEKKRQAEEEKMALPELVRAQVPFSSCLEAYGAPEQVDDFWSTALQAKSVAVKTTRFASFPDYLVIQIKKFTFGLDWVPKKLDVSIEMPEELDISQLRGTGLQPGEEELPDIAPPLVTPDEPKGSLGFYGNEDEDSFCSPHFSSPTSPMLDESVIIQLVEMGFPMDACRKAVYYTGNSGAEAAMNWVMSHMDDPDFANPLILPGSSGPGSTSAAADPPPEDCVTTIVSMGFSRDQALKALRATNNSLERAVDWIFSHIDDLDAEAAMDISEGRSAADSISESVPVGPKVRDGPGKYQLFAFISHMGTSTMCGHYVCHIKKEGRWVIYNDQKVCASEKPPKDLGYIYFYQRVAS
Procedure, shortened: as §1

[6] = target: USP54 (UniProt Q70EL1)
Sequence of USP54 (Q70EL1 whole entry): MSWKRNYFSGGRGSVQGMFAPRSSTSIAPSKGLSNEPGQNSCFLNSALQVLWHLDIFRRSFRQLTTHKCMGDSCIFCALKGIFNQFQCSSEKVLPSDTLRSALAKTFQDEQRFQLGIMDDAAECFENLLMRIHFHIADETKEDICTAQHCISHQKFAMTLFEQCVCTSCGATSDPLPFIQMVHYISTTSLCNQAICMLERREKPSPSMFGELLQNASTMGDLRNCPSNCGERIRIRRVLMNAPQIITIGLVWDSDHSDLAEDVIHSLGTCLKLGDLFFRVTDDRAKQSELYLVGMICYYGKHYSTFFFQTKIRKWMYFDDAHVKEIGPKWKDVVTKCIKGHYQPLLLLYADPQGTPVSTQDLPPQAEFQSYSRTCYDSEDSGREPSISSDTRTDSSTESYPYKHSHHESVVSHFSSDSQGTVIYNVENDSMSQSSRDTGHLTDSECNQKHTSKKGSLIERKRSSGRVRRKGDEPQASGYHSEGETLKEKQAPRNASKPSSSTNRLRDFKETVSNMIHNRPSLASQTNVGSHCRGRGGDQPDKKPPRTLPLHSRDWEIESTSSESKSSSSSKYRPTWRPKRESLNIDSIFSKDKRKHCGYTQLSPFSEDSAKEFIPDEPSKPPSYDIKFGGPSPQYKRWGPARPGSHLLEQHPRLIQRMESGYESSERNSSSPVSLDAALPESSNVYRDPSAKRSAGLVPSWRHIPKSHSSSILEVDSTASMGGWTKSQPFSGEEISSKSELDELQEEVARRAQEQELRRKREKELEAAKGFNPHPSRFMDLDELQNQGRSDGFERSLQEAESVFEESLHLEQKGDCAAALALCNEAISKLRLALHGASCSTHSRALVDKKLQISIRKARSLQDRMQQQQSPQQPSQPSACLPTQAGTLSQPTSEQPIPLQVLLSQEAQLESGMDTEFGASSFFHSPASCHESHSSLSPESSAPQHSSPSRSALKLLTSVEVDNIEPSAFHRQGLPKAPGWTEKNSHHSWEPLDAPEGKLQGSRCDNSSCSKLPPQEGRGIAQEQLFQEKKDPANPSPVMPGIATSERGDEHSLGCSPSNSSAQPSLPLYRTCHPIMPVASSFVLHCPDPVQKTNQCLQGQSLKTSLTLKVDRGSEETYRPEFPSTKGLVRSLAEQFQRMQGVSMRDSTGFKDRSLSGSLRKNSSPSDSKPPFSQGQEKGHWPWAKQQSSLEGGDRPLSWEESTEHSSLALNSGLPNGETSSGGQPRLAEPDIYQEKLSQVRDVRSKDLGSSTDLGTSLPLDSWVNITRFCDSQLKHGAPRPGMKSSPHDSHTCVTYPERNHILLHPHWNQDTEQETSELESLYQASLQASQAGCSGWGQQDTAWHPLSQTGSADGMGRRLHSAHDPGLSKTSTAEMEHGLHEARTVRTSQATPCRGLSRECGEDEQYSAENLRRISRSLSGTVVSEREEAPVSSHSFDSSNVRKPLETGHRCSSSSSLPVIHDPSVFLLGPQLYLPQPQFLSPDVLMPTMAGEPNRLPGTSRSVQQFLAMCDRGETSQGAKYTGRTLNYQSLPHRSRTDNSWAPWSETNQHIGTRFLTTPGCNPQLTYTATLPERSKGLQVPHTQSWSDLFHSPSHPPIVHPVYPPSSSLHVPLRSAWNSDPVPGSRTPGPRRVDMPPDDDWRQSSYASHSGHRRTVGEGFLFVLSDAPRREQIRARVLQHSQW
Procedure, shortened: as §1

[7] = target: USP7 (UniProt Q93009)
Sequence of USP7 (Q93009 whole entry, looked up): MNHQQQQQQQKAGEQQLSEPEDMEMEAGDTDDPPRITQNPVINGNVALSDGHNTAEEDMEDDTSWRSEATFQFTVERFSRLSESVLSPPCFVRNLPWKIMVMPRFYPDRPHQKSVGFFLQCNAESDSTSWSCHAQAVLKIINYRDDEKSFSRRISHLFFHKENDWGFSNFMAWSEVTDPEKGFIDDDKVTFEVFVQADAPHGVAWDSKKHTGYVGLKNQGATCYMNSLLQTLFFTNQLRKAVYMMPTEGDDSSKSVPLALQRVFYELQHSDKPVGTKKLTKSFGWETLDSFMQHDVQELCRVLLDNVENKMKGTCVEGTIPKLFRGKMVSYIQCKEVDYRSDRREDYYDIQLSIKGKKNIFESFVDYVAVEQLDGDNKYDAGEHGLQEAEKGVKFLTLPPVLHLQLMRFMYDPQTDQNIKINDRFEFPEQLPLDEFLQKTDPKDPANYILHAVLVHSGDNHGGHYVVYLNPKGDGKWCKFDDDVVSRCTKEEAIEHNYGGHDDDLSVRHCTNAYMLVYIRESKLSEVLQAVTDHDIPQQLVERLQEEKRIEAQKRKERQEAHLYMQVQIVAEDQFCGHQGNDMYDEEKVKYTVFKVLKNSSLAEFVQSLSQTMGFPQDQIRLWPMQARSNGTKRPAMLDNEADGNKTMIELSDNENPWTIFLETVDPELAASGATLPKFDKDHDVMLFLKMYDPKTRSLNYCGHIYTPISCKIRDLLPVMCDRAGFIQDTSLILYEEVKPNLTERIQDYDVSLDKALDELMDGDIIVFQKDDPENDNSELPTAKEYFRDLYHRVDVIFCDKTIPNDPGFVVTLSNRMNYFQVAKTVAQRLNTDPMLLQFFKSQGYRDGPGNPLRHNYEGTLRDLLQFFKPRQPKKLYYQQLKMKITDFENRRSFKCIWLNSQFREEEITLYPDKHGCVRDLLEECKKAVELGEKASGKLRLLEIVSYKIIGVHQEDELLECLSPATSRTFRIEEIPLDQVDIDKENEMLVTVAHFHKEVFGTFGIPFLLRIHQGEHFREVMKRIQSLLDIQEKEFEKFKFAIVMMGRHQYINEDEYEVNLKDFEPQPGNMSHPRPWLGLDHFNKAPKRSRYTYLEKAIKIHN
Procedure, shortened: as §1

[8] = target: T5, USP8 (UniProt P40818)
T5 sequence (whole entry): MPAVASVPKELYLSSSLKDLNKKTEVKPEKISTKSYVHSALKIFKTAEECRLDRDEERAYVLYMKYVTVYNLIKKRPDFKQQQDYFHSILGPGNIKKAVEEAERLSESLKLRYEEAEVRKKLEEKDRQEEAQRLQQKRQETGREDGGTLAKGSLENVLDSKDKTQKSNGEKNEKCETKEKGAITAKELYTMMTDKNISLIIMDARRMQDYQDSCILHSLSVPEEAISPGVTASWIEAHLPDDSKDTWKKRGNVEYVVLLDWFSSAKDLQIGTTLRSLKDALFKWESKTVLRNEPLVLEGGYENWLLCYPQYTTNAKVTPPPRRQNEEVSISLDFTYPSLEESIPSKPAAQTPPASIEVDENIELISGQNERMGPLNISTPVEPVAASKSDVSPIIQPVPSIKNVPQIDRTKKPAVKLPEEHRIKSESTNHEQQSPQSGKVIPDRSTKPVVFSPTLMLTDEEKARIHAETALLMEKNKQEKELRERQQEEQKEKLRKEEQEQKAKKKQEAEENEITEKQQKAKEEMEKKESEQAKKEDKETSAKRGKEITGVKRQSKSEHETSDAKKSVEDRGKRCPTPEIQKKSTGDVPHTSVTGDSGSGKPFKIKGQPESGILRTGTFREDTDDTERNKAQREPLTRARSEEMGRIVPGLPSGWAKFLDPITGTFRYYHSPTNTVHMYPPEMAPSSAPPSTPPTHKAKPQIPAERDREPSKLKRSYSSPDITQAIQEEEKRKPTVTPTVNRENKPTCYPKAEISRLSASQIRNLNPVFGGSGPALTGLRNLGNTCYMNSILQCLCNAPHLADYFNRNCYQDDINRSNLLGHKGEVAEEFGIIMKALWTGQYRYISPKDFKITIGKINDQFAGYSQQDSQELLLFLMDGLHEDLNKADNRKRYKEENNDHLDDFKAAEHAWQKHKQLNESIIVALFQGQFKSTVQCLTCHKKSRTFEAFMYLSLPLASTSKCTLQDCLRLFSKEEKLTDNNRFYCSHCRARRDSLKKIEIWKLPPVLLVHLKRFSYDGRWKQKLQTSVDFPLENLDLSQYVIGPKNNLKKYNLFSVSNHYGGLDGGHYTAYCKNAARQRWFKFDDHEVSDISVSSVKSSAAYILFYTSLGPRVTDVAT
Procedure, shortened: as §1

Measured: log2 ratio of Biotin-Ahx-Ub-VS probe labelling

Cc1cc(NC(=O)CCl)n(-c2ccccc2)n1
inactive: [1] 0.45 | [2] -0.023 | [3] -0.584 | [4] 0.128 | [5] -0.00592 | [6] -0.0011 | [7] -0.0104 | [8] -0.118
